The target in assay [1] is Cytochrome P450 1A2 (Homo sapiens) (UniProt P05177). Kind of assay: p450-cyp1a2 (AID 410; calls by dose curve; note: potency is the fitted concentration of half-maximal effect). In a few lines: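 Luminescent readout of luciferin formed from Luciferin-ME by human CYP1A2; data normalized against complete inhibition by 57 uM furafylline. Enzyme 20nM, substrate 100uM at Km, 100mM KPO4 buffer, 60 min reaction at room temperature.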
The target of assay [2] is Mitogen-activated protein kinase 10 (Mus musculus) (UniProt Q61831). Kind of assay: JNK3 AlphaScreen Assay (AID 530; active = well fitted curve in either direction with a large enough effect, not every such curve was filed as active;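 note: kinase came from lysate of stimulated human HepG2 cells; signal reports phosphorylation of biotinylated GST-cJun 1-79 at Ser73 with 10 µM ATP; series mostly up to about 57 µM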). Summed up: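 Compound titrations were preincubated 15 minutes at room temperature with substrate, antibody and pre-activated JNK3-containing HepG2 lysate. Reactions were started with 10 uM ATP and stopped with EDTA-containing bead buffer for AlphaScreen detection.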

Assay [3] deals with 3',5'-cyclic-AMP phosphodiesterase 4B (Homo sapiens) (UniProt Q07343). Kind of assay: qHTS Assay for Inhibitors of PDE-IV (AID 607; active = well fitted activation curve with a large enough effect in the main read-out, with a control signal flat, not every such curve was filed as active; note: potency is the fitted concentration of half-maximal effect). In a few lines: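 Cell-based read-out of cAMP via a modified cyclic nucleotide-gated channel and membrane potential dye (535/590 nm) in HEK293 cells expressing PDE4 endogenously. Compounds tested up to 22.9 uM final; 100 uM RO 20-1724 reference.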
3',5'-cyclic-AMP phosphodiesterase 4B (Homo sapiens), sequence (Q07343 whole entry, looked up): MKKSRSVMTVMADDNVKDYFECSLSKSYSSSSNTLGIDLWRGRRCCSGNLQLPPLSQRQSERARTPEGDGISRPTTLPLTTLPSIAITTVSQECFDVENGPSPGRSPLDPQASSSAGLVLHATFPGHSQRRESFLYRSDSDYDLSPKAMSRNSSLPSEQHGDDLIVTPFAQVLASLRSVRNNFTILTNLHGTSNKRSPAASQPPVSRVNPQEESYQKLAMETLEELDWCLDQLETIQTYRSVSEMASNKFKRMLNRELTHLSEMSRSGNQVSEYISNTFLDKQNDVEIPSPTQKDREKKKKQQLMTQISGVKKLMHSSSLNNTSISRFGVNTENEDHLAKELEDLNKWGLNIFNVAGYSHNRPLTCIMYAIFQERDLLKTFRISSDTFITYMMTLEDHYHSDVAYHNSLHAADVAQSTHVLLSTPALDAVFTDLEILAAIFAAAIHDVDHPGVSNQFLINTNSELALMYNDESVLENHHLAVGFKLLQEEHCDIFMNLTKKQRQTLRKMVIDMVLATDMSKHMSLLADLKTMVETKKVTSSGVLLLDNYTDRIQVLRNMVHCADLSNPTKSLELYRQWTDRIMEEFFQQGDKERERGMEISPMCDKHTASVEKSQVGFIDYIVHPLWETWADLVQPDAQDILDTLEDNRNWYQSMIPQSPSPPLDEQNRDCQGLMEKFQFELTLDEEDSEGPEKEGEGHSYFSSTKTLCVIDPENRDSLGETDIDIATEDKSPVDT
Background: qHTS replaces the single test concentration by a dilution series.

In assay [4] the target is Cytochrome P450 3A4 (Homo sapiens) (UniProt P08684). Nature of the assay: qHTS Assay for Inhibitors and Substrates of Cytochrome P450 3A4 (AID 884). Note: potency is the fitted concentration of half-maximal effect; nearly all actives have a fitted effect of over 50% in size. In a few lines:
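20 nM human CYP3A4 with 25 uM Luciferin-PPXE (at KM) in 200 mM KPO4, preincubated 10 min with compound; NADPH regeneration started a 60 min RT reaction. Luciferin detected by luminescence, normalized to 57 uM ketoconazole as full inhibition.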

Assay [5] shares this target. Nature of the assay: qHTS Assay for Activators of Cytochrome P450 3A4 (AID 885). Note: nearly all actives have a fitted effect of over 65% in size. In a few lines:
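Signal was normalized against complete inhibition by 57 uM ketoconazole. The reaction used 20nM CYP3A4 with 25uM Luciferin-PPXE, 10-min compound preincubation and a 60-min NADPH-supported step at RT.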

Assay [6] deals with Cytochrome P450 2C19 (Homo sapiens) (UniProt P33261). Kind of assay: qHTS Assay for Inhibitors and Substrates of Cytochrome P450 2C19 (AID 899). Note: potency is the fitted concentration of half-maximal effect; nearly all actives have a fitted effect of over 60% in size. In a few lines:
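Luminescence readout of luciferin formed from 10uM Luciferin-H EGE (KM level) by 5 nM CYP2C19 in 50mM KPO4. 60 min NADPH-driven reaction at 37C after 10 min compound preincubation; data scaled to 57uM ketoconazole inhibition.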

The target in assay [7] is Cytochrome P450 2D6 (Homo sapiens) (UniProt P10635). Kind of assay: qHTS Assay for Inhibitors and Substrates of Cytochrome P450 2D6 (AID 891). Note: potency is the fitted concentration of half-maximal effect; nearly all actives have a fitted effect of over 60% in size. Summed up: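 Human CYP2D6 (5 nM) with 30 uM Luciferin-ME EGE (at Km) in 100 mM KPO4, compound preincubated 10 min, then NADPH regeneration system for 60 min at room temperature. Luciferin read by luminescence; normalized to 1.43 uM quinidine.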
Cytochrome P450 2D6 (Homo sapiens), sequence (P10635 whole entry, looked up): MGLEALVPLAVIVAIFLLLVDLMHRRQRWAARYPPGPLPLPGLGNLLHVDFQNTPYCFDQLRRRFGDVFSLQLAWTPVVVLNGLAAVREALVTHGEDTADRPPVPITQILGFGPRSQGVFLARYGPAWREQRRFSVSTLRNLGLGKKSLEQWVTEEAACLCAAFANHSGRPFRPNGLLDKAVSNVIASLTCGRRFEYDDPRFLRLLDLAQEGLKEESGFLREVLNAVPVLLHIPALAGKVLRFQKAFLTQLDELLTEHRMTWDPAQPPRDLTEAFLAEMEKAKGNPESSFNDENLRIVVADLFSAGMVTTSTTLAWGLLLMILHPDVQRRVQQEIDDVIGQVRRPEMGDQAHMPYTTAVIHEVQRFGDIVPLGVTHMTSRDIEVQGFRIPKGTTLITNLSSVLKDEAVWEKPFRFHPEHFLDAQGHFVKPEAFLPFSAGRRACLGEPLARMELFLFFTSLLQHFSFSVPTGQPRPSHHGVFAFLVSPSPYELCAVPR

Inconclusive results are not listed. Activity calls are given as the source filed them. Unless noted, calls come from the whole dose curve; as a rule, active = well fitted curve in the direction sought with a large enough effect; inconclusive = small, poorly fitted or top-dose-only effect, or another doubt; inactive = no such curve, though single readings can be large; an effect the other way counts as inactive or inconclusive.

Cytochrome P450 1A2 (Homo sapiens), sequence (P05177 whole entry, looked up): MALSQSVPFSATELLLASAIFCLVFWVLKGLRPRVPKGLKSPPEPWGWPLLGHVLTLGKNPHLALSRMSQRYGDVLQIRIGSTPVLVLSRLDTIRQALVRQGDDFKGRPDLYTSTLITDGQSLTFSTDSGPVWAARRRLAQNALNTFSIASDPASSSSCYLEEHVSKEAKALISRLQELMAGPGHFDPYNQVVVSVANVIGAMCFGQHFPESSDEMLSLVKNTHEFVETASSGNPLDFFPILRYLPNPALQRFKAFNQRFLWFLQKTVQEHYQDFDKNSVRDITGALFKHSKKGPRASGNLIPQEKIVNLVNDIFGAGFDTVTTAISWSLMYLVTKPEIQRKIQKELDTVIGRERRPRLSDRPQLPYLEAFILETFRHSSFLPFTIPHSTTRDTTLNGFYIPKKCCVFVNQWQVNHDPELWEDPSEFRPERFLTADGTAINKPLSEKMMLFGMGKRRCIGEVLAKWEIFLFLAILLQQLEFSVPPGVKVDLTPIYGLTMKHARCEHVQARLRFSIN
Cytochrome P450 3A4 (Homo sapiens), sequence (P08684 whole entry, looked up): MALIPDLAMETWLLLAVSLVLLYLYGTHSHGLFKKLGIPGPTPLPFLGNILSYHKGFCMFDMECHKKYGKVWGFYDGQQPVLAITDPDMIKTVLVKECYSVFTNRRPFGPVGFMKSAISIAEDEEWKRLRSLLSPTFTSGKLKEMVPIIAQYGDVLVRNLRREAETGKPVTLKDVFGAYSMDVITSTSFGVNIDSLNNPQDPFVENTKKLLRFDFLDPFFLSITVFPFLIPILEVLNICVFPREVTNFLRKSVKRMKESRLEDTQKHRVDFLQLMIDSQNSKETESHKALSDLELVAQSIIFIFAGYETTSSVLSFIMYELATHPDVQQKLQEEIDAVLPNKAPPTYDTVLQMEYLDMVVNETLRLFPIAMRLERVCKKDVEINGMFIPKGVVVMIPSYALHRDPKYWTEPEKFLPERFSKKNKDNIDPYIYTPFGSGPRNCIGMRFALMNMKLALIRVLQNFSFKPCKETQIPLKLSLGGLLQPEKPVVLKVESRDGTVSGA
Cytochrome P450 2C19 (Homo sapiens), sequence (P33261 whole entry, looked up): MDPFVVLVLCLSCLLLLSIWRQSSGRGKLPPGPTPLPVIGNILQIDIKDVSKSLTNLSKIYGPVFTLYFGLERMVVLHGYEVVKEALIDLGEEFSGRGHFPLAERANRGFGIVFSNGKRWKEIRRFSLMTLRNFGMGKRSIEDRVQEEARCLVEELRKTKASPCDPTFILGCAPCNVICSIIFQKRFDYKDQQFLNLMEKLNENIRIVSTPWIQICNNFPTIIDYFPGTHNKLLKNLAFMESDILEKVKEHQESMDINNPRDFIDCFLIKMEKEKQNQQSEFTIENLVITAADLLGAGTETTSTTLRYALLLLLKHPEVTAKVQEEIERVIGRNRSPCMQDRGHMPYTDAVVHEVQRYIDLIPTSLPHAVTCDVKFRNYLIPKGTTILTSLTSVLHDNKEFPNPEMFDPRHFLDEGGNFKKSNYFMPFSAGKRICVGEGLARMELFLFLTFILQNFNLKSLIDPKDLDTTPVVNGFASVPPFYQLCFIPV

Consider `COC(=O)[C@@]1(Cc2ccc(F)cc2)[C@H]2c3cc(C(=O)N(C)C)n(Cc4ccc(C(F)(F)F)nc4)c3C[C@H]2CN1C(=O)c1ccccc1`, for which the Potency result in assay [1], in assay [2], in assay [3] and in assay [5] was “inactive” each time. The Potency in assay [4] is 1.26 µM (active).

In the case of `C[C@@H](C(=O)Nc1ccc2ccccc2c1)[C@@H]1C[C@@]1(C)[C@@H](NC(=O)OCc1ccccc1)c1ccccc1`, the Potency was 15.8 µM (active) in assay [1], 7.94 µM (active) in assay [4] and 3.16 µM (active) in assay [6]. Further, the Potency entry in assay [2], in assay [3] and in assay [5] was “inactive” throughout.

As for `C=C1C(=O)C=C2CN(C(=O)c3ccccc3)[C@@](Cc3ccc(OC)cc3)(C(=O)OC)[C@@H]12`, the Potency in assay [1] was 15.8 µM (active); in assay [3] it was 1.58 µM (active); in assay [4], 1.58 µM (active). The Potency result in assay [2] and in assay [5] was “inactive” each time.

Regarding `COC(=O)[C@@]1(Cc2ccc(OC)cc2)[C@H]2c3cc(C(=O)N4CCCC4)n(CCn4cc([N+](=O)[O-])nc4C)c3C[C@H]2CN1C(=O)c1ccccc1`, the Potency result in assay [1], in assay [2], in assay [3] and in assay [5] was “inactive” throughout. Besides, the Potency in assay [4] is 3.98 µM (active).

Consider `CC1(C)C(=O)C(c2ccccc2)=C2CN3C(=O)N(CCc4ccccc4)C(=O)C3(Cc3ccccc3)C=C21` (stereo not given), for which the Potency in assay [1] is 6.31 µM (active); in assay [4], 2 µM (active). The Potency result in assay [2], in assay [3] and in assay [5] was “inactive” each time.

In the case of `COC(=O)[C@H]1C[C@@H]1[C@H](NC(=O)Oc1ccc(F)cc1)c1ccccc1`, in assay [1], the Potency was 1 µM (active). Also, the Potency entry in assay [2], in assay [3] and in assay [5] was “inactive” each time.

Consider `C[C@@H](C(=O)O)[C@@H]1C[C@@]1(C)[C@@H](NC(=O)OCc1ccccc1)c1ccccc1`, for which the Potency entry in assay [1], in assay [2], in assay [3] and in assay [5] was “inactive” each time.

Regarding `COC(=O)C1(Cc2ccccc2)C2c3cc(C(=O)N4CCCC4)n(Cc4ccc(OC(F)(F)F)cc4)c3CC2CN1C(=O)c1ccccc1` (stereo not given), the Potency result in assay [1], in assay [2], in assay [3] and in assay [5] was “inactive” each time. Further, the Potency in assay [4] is 3.16 µM (active).

Regarding `C[C@H](CO)NC(=O)[C@H]1C[C@@H]1[C@H](NP(=O)(c1ccccc1)c1ccccc1)c1ccccc1`, the Potency result in assay [1], in assay [2], in assay [3] and in assay [5] was “inactive” each time.

For `C[C@@H](C(=O)NCc1ccccn1)[C@@H]1C[C@@]1(C)[C@@H](NC(=O)OCc1ccccc1)c1ccccc1`, the Potency in assay [1] is 20 µM (active). Moreover, the Potency entry in assay [2], in assay [3] and in assay [5] was “inactive” throughout.

Take `CCC/C=C(\CCC)C(NC(=O)c1ccc(C(F)(F)F)cc1)c1ccc(C(F)(F)F)cc1` (stereo not given): the Potency result in assay [1], in assay [2], in assay [3] and in assay [5] was “inactive” throughout.

For the molecule `CCC[C@@H]1C[C@@]1(CCC)C(NC(=O)c1ccco1)c1ccc(Cl)cc1` (stereo not given in full), the Potency in assay [1] was 25.1 µM (active); in assay [7] it was 3.98 µM (active). For the same molecule, the Potency result in assay [2], in assay [3] and in assay [5] was “inactive” throughout.

With `C[C@@]1(C(NC(=O)c2cccs2)c2ccc(-c3ccccc3)cc2)C[C@H]1C1CCCCC1` (stereo not given in full), the Potency entry in assay [1], in assay [2], in assay [3] and in assay [5] was “inactive” each time.

On to `CCc1c2c(nc3ccc(OC)cc13)COC2`, for which, in assay [1], the Potency is 0.794 µM (active). The Potency entry in assay [2], in assay [3] and in assay [5] was “inactive” in each case.

As to `C[C@@H](C(=O)Nc1ccc2ccccc2c1)[C@H]1C[C@]1(C)[C@H](NS(=O)(=O)c1ccc(-c2ccccc2)cc1)c1ccccc1`, the Potency in assay [1] was 15.8 µM (active); in assay [7], 2 µM (active). In addition, the Potency result in assay [2], in assay [3] and in assay [5] was “inactive” each time.

For `CC[C@H]1C2=C3C(CC[C@H]4C(OCc5ccc(F)cc5C(F)(F)F)OC[C@](C)([C@@H]34)N(C(=O)OC(C)(C)C)C2)C(COC)C1COC` (stereo not given in full), the Potency entry in assay [1], in assay [2], in assay [3] and in assay [5] was “inactive” throughout.

In the case of `O=C(NCc1nc2ccccc2[nH]1)[C@H]1C[C@@H]1[C@H](NP(=O)(c1ccccc1)c1ccccc1)c1ccccc1`, the Potency in assay [1] is 15.8 µM (active). Moreover, the Potency result in assay [2], in assay [3] and in assay [5] was “inactive” in each case.

For `COC(=O)C1CC1C(NC(=O)[C@@H]1CCCN1)c1ccccc1` (stereo not given in full), the Potency in assay [1] was 15.8 µM (active). For the same molecule, the Potency entry in assay [2], in assay [3] and in assay [5] was “inactive” each time.

As to `COC(=O)C1(CC(C)C)C=C2C(=C(c3ccccc3)C(=O)C2C)CN1` (stereo not given), the Potency in assay [1] is 15.8 µM (active). Also, the Potency entry in assay [2], in assay [3] and in assay [5] was “inactive” in each case.

Consider `CCCCCC1=C2CNC(C)(C(=O)OC)C=C2C(C)C1=O` (stereo not given), for which the Potency in assay [1] is 25.1 µM (active). The Potency result in assay [2], in assay [3] and in assay [5] was “inactive” in each case.

`COC(=O)C1(CC(C)C)C=C2C(=C(C(C)C)C(=O)C2C)CN1` (stereo not given): the Potency in assay [1] is 15.8 µM (active). The Potency result in assay [2], in assay [3] and in assay [5] was “inactive” in each case.

For the molecule `COCC1C2CC[C@H]3C(OCc4ccc(F)cc4C(F)(F)F)OC[C@]4(C)[C@H]3C2=C(CN4C(=O)OC(C)(C)C)[C@H](C)C1COC` (stereo not given in full), the Potency in assay [1] was 31.6 µM (active). Further, the Potency entry in assay [2], in assay [3] and in assay [5] was “inactive” throughout.

In the case of `CCCCCC1=C2CNC(Cc3ccccc3)(C(=O)OC)C=C2C(C)C1=O` (stereo not given), the Potency in assay [1] is 15.8 µM (active); in assay [6], 6.31 µM (active). Moreover, the Potency result in assay [2], in assay [3] and in assay [5] was “inactive” each time.

Regarding `CC[C@H]1C2=C3C(CC[C@H]4C(OCc5ccc(F)cc5C(F)(F)F)OC[C@](C)([C@@H]34)N(C(=O)OC(C)(C)C)C2)C2COC(=O)OCC21` (stereo not given in full), the Potency entry in assay [1], in assay [2], in assay [3] and in assay [5] was “inactive” throughout.

In the case of `C#CCCCC(=O)Nc1ccccc1`, in assay [1], the Potency was 20 µM (active). The Potency entry in assay [2], in assay [3] and in assay [5] was “inactive” in each case.

Take `CCC/C=C(\CCC)C(NS(=O)(=O)c1ccc(C(F)(F)F)cc1)c1ccc(-c2ccccc2)cc1` (stereo not given): the Potency result in assay [1], in assay [2], in assay [3] and in assay [5] was “inactive” in each case. For the same molecule, the Potency in assay [6] is 7.94 µM (active).
